Measured values from PubChem BioAssay AID1159580 (chemical genetic matrix, 2015).
Out of some 5,500 compounds screened, about 2,000 (36%) were called active. Roughly 18% stayed inconclusive and do not appear here. Rule as the data show it: active = normalized growth mostly below about 0.91 (no sharp cut-off); inconclusive = no clear call, values can overlap the other calls; inactive = mostly above about 0.92. This is one part of the list.

Assay: chemical genetic growth profiling, strain panel (AID 1159580);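 also: tested at 20 µM; growth read once vehicle control cultures reached saturation at 30 °C; 1 = growth at the plate median or of vehicle wells; lower values mean less growth of the strain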
Conditions: growth OD

Measured: normalized growth

C=C[C@@H](C1=CC(=O)C(OC)=C(OC)C1=O)c1ccccc1
inactive: S. cerevisiae deletion strains, locus YKL009W, strain mrt4, active compounds read low 0.957 | S. cerevisiae deletion strains, locus YKL068W, active compounds read low 1 | S. cerevisiae deletion strains, locus YKL085W, strain MDH1 (second series), active compounds read low 0.936 | S. cerevisiae deletion strains, locus YKL085W, strain MDH1, active compounds read low 0.936 | S. cerevisiae deletion strains, locus YKR026C, strain gcn3, active compounds read low 0.945 | S. cerevisiae deletion strains, locus YKR091W, strain srl3, active compounds read low 0.95 | S. cerevisiae deletion strains, locus YLR058C, strain SHM2, active compounds read low 0.98 | S. cerevisiae deletion strains, locus YLR357W, strain rsc2, active compounds read low 0.901 | S. cerevisiae deletion strains, locus YLR384C, strain iki3, active compounds read low 0.982 | S. cerevisiae deletion strains, locus YML032C, strain rad52, active compounds read low 0.961 | S. cerevisiae deletion strains, locus YML120C, strain ndi1, active compounds read low 0.924 | S. cerevisiae deletion strains, locus YML124C, strain tub3, active compounds read low 0.981 | S. cerevisiae deletion strains, locus YNL250W, strain rad50, active compounds read low 0.916 | S. cerevisiae deletion strains, locus YNL298W, strain CLA4, active compounds read low 0.925 | S. cerevisiae deletion strains, locus YNL322C, strain KRE1 (second series), active compounds read low 0.911 | S. cerevisiae deletion strains, locus YNR049C, strain mso1, active compounds read low 0.986 | S. cerevisiae deletion strains, locus YNR052C, strain pop2, active compounds read low 0.983 | S. cerevisiae deletion strains, locus YOL147C, strain pex11, active compounds read low 0.959 | S. cerevisiae deletion strains, locus YOR001W, strain rrp6, active compounds read low 0.976 | S. cerevisiae deletion strains, locus YOR080W, strain dia2, active compounds read low 1.01 | S. cerevisiae deletion strains, locus YOR144C, strain elg1, active compounds read low 0.962 | S. cerevisiae deletion strains, locus YOR231W, strain MKK1, active compounds read low 0.93 | S. cerevisiae deletion strains, locus YOR290C, strain snf2, active compounds read low 0.911 | S. cerevisiae deletion strains, locus YPL078C, strain atp4, active compounds read low 0.954 | S. cerevisiae deletion strains, locus YPL106C, strain sse1, active compounds read low 0.984 | S. cerevisiae deletion strains, locus YPL256C, strain CLN2, active compounds read low 0.895 | S. cerevisiae deletion strains, locus YPR141C, strain kar3, active compounds read low 0.983
active: S. cerevisiae deletion strains, locus YKL160W, strain elf1, active compounds read low 0.401 | S. cerevisiae deletion strains, locus YKL190W, strain CNB1, active compounds read low 0.0937 | S. cerevisiae deletion strains, locus YKR001C, strain vps1, active compounds read low 0.158 | S. cerevisiae deletion strains, locus YLL001W, strain dnm1, active compounds read low 0.794 | S. cerevisiae deletion strains, locus YLL026W, active compounds read low 0.679 | S. cerevisiae deletion strains, locus YLL041C, strain sdh2, active compounds read low 0.811 | S. cerevisiae deletion strains, locus YLR027C, strain aat2, active compounds read low 0.448 | S. cerevisiae deletion strains, locus YLR039C, strain RIC1, active compounds read low 0.361 | S. cerevisiae deletion strains, locus YLR102C, strain apc9, active compounds read low 0.515 | S. cerevisiae deletion strains, locus YLR113W, strain HOG1, active compounds read low 0.719 | S. cerevisiae deletion strains, locus YLR221C, strain rsa3, active compounds read low 0.363 | S. cerevisiae deletion strains, locus YLR258W, strain gsy2, active compounds read low 0.561 | S. cerevisiae deletion strains, locus YLR262C, strain YPT6 (second series), active compounds read low 0.17 | S. cerevisiae deletion strains, locus YLR262C, strain YPT6, active compounds read low 0.195 | S. cerevisiae deletion strains, locus YLR268W, strain sec22, active compounds read low 0.193 | S. cerevisiae deletion strains, locus YLR320W, strain mms22, active compounds read low 0.219 | S. cerevisiae deletion strains, locus YLR342W, strain FKS1 (second series), active compounds read low 0.331 | S. cerevisiae deletion strains, locus YLR342W, strain FKS1, active compounds read low 0.72 | S. cerevisiae deletion strains, locus YLR370C, strain arc18, active compounds read low 0.811 | S. cerevisiae deletion strains, locus YLR371W, strain rom2, active compounds read low 0.285 | S. cerevisiae deletion strains, locus YLR418C, strain cdc73, active compounds read low 0.141 | S. cerevisiae deletion strains, locus YML016C, strain PPZ1, active compounds read low 0.292 | S. cerevisiae deletion strains, locus YMR058W, strain fet3, active compounds read low 0.612 | S. cerevisiae deletion strains, locus YMR078C, strain ctf18, active compounds read low 0.381 | S. cerevisiae deletion strains, locus YMR125W, strain sto1, active compounds read low 0.284 | S. cerevisiae deletion strains, locus YMR129W, active compounds read low 0.659 | S. cerevisiae deletion strains, locus YMR205C, strain PFK2, active compounds read low 0.689 | S. cerevisiae deletion strains, locus YMR223W, strain ubp8, active compounds read low 0.493 | S. cerevisiae deletion strains, locus YMR231W, strain pep5, active compounds read low 0.529 | S. cerevisiae deletion strains, locus YMR307W, strain GAS1, active compounds read low 0.224 | S. cerevisiae deletion strains, locus YNL067W, strain RPL9B, active compounds read low 0.67 | S. cerevisiae deletion strains, locus YNL071W, strain lat1, active compounds read low 0.0795 | S. cerevisiae deletion strains, locus YNL183C, strain NPR1, active compounds read low 0.799 | S. cerevisiae deletion strains, locus YNL209W, strain ssb2, active compounds read low 0.748 | S. cerevisiae deletion strains, locus YNL233W, strain BNI4, active compounds read low 0.121 | S. cerevisiae deletion strains, locus YNL248C, strain rpa49, active compounds read low 0.403 | S. cerevisiae deletion strains, locus YNL271C, strain bni1, active compounds read low 0.88 | S. cerevisiae deletion strains, locus YNL307C, strain MCK1, active compounds read low 0.0762 | S. cerevisiae deletion strains, locus YNL322C, strain KRE1, active compounds read low 0.835 | S. cerevisiae deletion strains, locus YOL012C, strain htz1 0.17 | S. cerevisiae deletion strains, locus YOR061W, strain CKA2, active compounds read low 0.829 | S. cerevisiae deletion strains, locus YOR069W, strain VPS5, active compounds read low 0.314 | S. cerevisiae deletion strains, locus YOR070C, strain gyp1, active compounds read low 0.487 | S. cerevisiae deletion strains, locus YOR083W, strain WHI5, active compounds read low 0.554 | S. cerevisiae deletion strains, locus YOR106W, strain vam3, active compounds read low 0.297 | S. cerevisiae deletion strains, locus YOR136W, strain idh2, active compounds read low 0.675 | S. cerevisiae deletion strains, locus YOR184W, strain ser1, active compounds read low 0.15 | S. cerevisiae deletion strains, locus YOR265W, strain rbl2, active compounds read low 0.686 | S. cerevisiae deletion strains, locus YOR270C, strain vph1, active compounds read low 0.616 | S. cerevisiae deletion strains, locus YOR316C, strain cot1, active compounds read low 0.833 | S. cerevisiae deletion strains, locus YPL051W, strain arl3, active compounds read low 0.384 | S. cerevisiae deletion strains, locus YPL240C, strain hsp82, active compounds read low 0.625 | S. cerevisiae deletion strains, locus YPL241C, strain CIN2, active compounds read low 0.523 | S. cerevisiae deletion strains, locus YPR119W, strain clb2, active compounds read low 0.615 | S. cerevisiae deletion strains, locus YPR163C, strain tif3, active compounds read low 0.151 | S. cerevisiae deletion strains, locus YPR167C, strain met16, active compounds read low 0.456 | S. cerevisiae deletion strains, strain wtn01, active compounds read low 0.196 | S. cerevisiae strains, strain wild type, active compounds read low 0.114
